Source: PubChem
DT40 TDP1 CPT = DT40-hTDP1 cell growth loss with CPT; chicken DT40 Tdp1-/-;hTDP1 cells + 20 nM CPT, ATP luminescence, 48 h; Potency, µM (titrated, usually from 46.2 µM), inactives show at the top dose activity change, negative = growth inhibition, usual class: inhibitors; 420,000 compounds, 12% hits; AID 686979; also: % is scaled to controls: 0 for no effect and ±100 for the full control effect; nearly all actives have a fitted effect of over 55% in size
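Chicken DT40 Tdp1-/- cells complemented with human TDP1, 400 cells/well, exposed to compounds plus 20 nM camptothecin for at least 48 h at 37 C; viability read as ATP content by CellTiter-Glo luminescence.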
HT1080-NT tox = kills 2HG-producing HT-1080-NT fibrosarcoma cells; HT-1080-NT fibrosarcoma viability, CellTiter-Glo ATP luminescence, 48 h; 360,000 compounds, 1.6% hits; Potency, µM (highest dose often 46.1 µM), for the others: top-dose activity, negative = less viability, usual class: cytotoxic;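 also: NT is the 2HG producing partner of a matched IDH1 knockdown line; 0% = DMSO-treated cells and -100% = media-only wells without cells; nearly all actives have a fitted effect of over 55% in size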
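Read-out is CellTiter-Glo luminescence after 10 minutes at room temperature, following 48 hours' compound treatment of HT-1080-NT cells (750 cells/well, RPMI, 5% FBS, 37 degrees C).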
HT1080 IDH1KD tx = HT-1080 IDH1 knockdown cell toxicity (counter line); 360,000 compounds, 2% hits; Potency, µM (series often up to 46.1 µM), for inactives: at the highest dose activity, negative = toxicity, hits mostly cytotoxic; HT-1080 IDH1 knockdown viability, ATP luminescence, 48 h;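 also: 0% = DMSO wells and -100% = cell-free medium wells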
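Cytotoxicity counter-line: IDH1KD HT-1080, 48 h, CellTiter-Glo. Curves classed by r2, magnitude and activity.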
TGFb SMAD3 inh = blocks TGF-b signaling | HepG2 CAGA-GFP TGF-b/SMAD3 reporter, GFP fluorescence, 18 h; TGF-beta stimulated, 500 pg/mL final | Potency, µM (series often up to 46.1 µM), for inactives: top-dose activity, negative = inhibition, most hits filed as inhibitors | 410,000 compounds, 1.2% hits; also: % is scaled to controls: 0 for no effect and ±100 for the full control effect; nearly all actives have a fitted effect of over 65% in size
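TGF-beta reporter screen: HEPG2 CAGA-GFP, 1% FBS, 500 pg/mL TGF-beta final, 18 h; per-cell GFP summed per well; curves fitted and categorized by class.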
HepG2 tox = HepG2 cytotoxicity, counter-screen for TGF-b inhibitors. HepG2 CAGA-GFP viability, ATP luminescence, 18 h. Potency, µM (top dose mostly 46.1 µM), for the others: at the highest dose activity change, negative = cytotoxicity, most hits filed as cytotoxic. 410,000 compounds, 0.76% hits. AID 588856
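CellTiter-Glo luminescence gave cytotoxicity after 18 hours at 37 degrees C. The cells were HepG2 CAGA-GFP in 1% FBS DMEM, stimulated with 500 pg/mL TGF-beta after compound addition. %Activity was normalised to no-cell wells (complete cell-killing) and DMSO (no toxicity), and curves were fitted and classified.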
TDP1 cell noCPT = qHTS for Inhibitors of human tyrosyl-DNA phosphodiesterase 1 (TDP1): qHTS in cells in absence of CPT. DT40 Tdp1-/- hTDP1 cells, no CPT, ATP luminescence, 48 h. Potency, µM (top dose mostly 46.2 µM), for inactives: at the highest dose activity change, negative = growth inhibition, hits mostly inhibitors. 420,000 compounds, 15% hits; also: % is scaled to controls: 0 for no effect and ±100 for the full control effect; nearly all actives have a fitted effect of over 55% in size
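Compound effects on proliferation are scored in DT40 Tdp1-/-;hTDP1 cells in the absence of CPT. ATP levels (CellTiter-Glo luminescence) are recorded after a ≥48 hr, 37 °C incubation.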
Numbers without * were called inactive; ? = inconclusive; / = no result given. Sampled rows, rich in hits. Any-hit rate of the full collection: about 17%. Calls follow the shape of the dose curve; as a rule, active = well fitted curve in the direction sought with a large enough effect; inconclusive = small, poorly fitted or top-dose-only effect, or another doubt; inactive = no such curve, though single readings can be large; an effect the other way counts as inactive or inconclusive. Potency is read from the fitted curve at half-maximal effect.

SMILES	DT40 TDP1 CPT	HT1080-NT tox	HT1080 IDH1KD tx	TGFb SMAD3 inh	HepG2 tox	TDP1 cell noCPT
O=C(Nc1ccc(S(=O)(=O)N2CCCC2)cc1)c1ccc(Br)o1	-11%	-12%	0%	-33%	-11%	?
COC(CNC(=O)C1CCCN(S(=O)(=O)c2c(C)noc2/C=C/c2cccs2)C1)OC (configuration not stated)	?	6%	2%	?	-5%	-27%
CC(=O)C1CN(S(=O)(=O)c2ccc(C)cc2)C(c2ccccc2)CC1C (configuration not stated)	?	3%	-5%	/	/	?
Cc1nnc(-c2cnn(C)c2N)n1CCCN1CCOCC1	-19%	9%	2%	12%	-1%	-28%
COc1ccccc1NS(=O)(=O)c1ccc(C(=O)NCC(c2ccco2)N2CCCCC2)cc1 (configuration not stated)	15µM*	3%	0%	-24%	-29%	-25%
CCC(C)(C)n1nnnc1C(c1cccs1)N1CCCCC1 (configuration not stated)	?	-11%	0%	-5%	-22%	18µM*
CCC1=[N+](CC(=O)c2ccc(Br)cc2)CCn2c(C)ccc21	?	-9%	-7%	-14%	-36%	10µM*
Cc1ccccc1C(=O)N1CCC(C(=O)Nc2cc(C(F)(F)F)ccc2N2CCCC2)CC1	-11%	-1%	-2%	?	-11%	-27%
CC1(Oc2ccc(F)cc2)CCN(Cc2ccccc2OC(F)F)C1 (configuration not stated)	-18%	14%	-3%	8%	-9%	-22%
COc1ccc(NC(=O)Cn2c(=O)n(CC3CCCO3)c(=O)c3ccccc32)cc1 (configuration not stated)	2%	/	/	-2%	3%	1%
CCOc1ccc(NC(=O)CC2C(=O)N(c3ccc(OC)cc3)C(=S)N2Cc2ccccn2)cc1 (configuration not stated)	-6%	-1%	-4%	-14%	-4%	?
COc1ccc(NC(=O)CN2C(=O)c3cccnc3Sc3ccccc32)cc1OC	?	/	/	-11%	-6%	16µM*
CC(=O)Nc1cc(-c2ccccc2CN(C)C)cn2c(-c3ccc(C(C)=O)cc3)cnc12	?	18µM*	?	-19%	-14%	16µM*
CCCCCn1c(CCCNC(=O)c2ccccc2)nc2ccccc21	23µM*	/	/	?	-31%	21µM*
COc1ccccc1CNC(=O)c1cnc(SC)nc1C	23µM*	/	/	29%	12%	15µM*
CCN1CCOC(=O)C1CC(=O)Nc1ccccc1C(F)(F)F (configuration not stated)	3.3µM*	/	/	?	-50%	3.7µM*
CC(=O)N1CCCc2cc(S(=O)(=O)N3CCC(C(=O)N(C)C4CCCCC4)CC3)ccc21	?	/	/	-16%	-12%	23µM*
Cc1ccc2nc(-c3ccccn3)[nH]c2c1	?	?	18µM*	-12%	-79%	?
COc1ccc(C(=O)C2CCN(CC(=O)Nc3ccc(C)cc3)CC2)cc1	-22%	?	-7%	-12%	-20%	29µM*
COc1ccc(-c2coc3cc(OC(C)=O)c(OC)cc3c2=O)cc1	-1%	10%	2%	0%	5%	-20%
CCOC(=O)c1cnc2ccc(OC)cc2c1Nc1ccc(OCc2ccccc2Cl)cc1	12µM*	/	/	?	-17%	7.3µM*
